Measured values reported in PubChem BioAssay (NCATS).
Results filed as inconclusive are left out. A call without a number means that no potency is given here. Calls of active or inactive are those of the source. Unless noted, calls come from the whole dose curve; as a rule, active = well fitted curve in the direction sought with a large enough effect; inconclusive = small, poorly fitted or top-dose-only effect, or another doubt; inactive = no such curve, though single readings can be large; an effect the other way counts as inactive or inconclusive.

How the values were obtained:
[1] = qHTS for differential inhibitors of proliferation of Plasmodium falciparum line D10 (AID 1877);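 note: parasites grown with compound for 72 h before DNA staining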; note: potency is the fitted concentration of half-maximal effect
[2] = qHTS for differential inhibitors of proliferation of Plasmodium falciparum line W2 (AID 1883); conditions: Potency: Plasmodium falciparum W2 proliferation inhibition;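 note: parasites grown with compound for 72 h before lysis and staining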; note: potency is the fitted concentration of half-maximal effect
[3] = qHTS for differential inhibitors of proliferation of Plasmodium falciparum line HB3 (AID 1886); conditions: Potency: Plasmodium falciparum HB3 proliferation inhibition;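 note: parasites grown with compound for 72 h before SYBR Green readout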; note: potency is the fitted concentration of half-maximal effect
[4] = molecular target: Ferritin light chain (Equus caballus) (UniProt P02791); assay: qHTS Validation Assay for Identification of Novel General Anesthetics (AID 2323); note: series mostly up to about 77 µM
Summary of the method: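 Apoferritin from horse spleen (10 uM) was mixed with 1-aminoanthracene at 50% saturation in PBS, then compounds were added. After 10 min at room temperature, fluorescence was read (ex 380 nm, em 535 nm) and normalized to free-probe and complex controls.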

[5] = molecular target: ATP-dependent DNA helicase Q1 (Homo sapiens) (UniProt P46063); assay: qHTS Validation Assay for Inhibitors of RecQ-Like Dna Helicase 1 (RECQ1) (AID 2353)
Summary of the method: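 RECQ1T1 50 nM; forked duplex (20 bp + 30-nt ss tails) 200 nM, ATP 2 mM final; pH 8.0, 2 mM MgCl2, 2.5 ug/ml poly(dI-dC); 15 min compound preincubation; discontinuous kinetic read over 2 h at RT.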

[6] = molecular target: RecQ-like DNA helicase BLM (Homo sapiens) (UniProt P54132); assay: qHTS Validation Assay for Inhibitors of Bloom's syndrome helicase (BLM) (AID 2364)
Summary of the method: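 50 nM BLM preincubated 15 min at room temperature with compound in pH 8.0 Tris buffer containing 2.5 ug/ml poly(dI-dC); started with 200 nM TAMRA/BHQ-2 forked duplex and 2 mM ATP (final). Unwinding read as TAMRA fluorescence increase, two reads 2 h apart.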

[7] = Cytometric Cell-Based qHTS for Inhibitors of the mTORC1 Signaling Pathway in MEF (Tsc2-/-, p53-/-) Cells (AID 2660);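 note: Tsc2 and p53 null MEFs carrying empty vector with compound for 24 h; percent of cells above a phospho-rpS6 to PI ratio cutoff in each well; series mostly up to about 38 µM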
Summary of the method: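 Cells are plated, treated with compound for 24 hrs at 37 degree Celsius, then fixed, blocked and immunostained for phospho-rpS6 Ser235/236. Propidium iodide counterstain follows. Per-well % positive cells is derived from the PI-normalized phospho-S6 signal.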

[8] = High Content Imaging Cell-Based qHTS for Inhibitors of the mTORC1 Signaling Pathway in MEF (Tsc2-/-, p53-/-) Cells (AID 2666);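 note: percent of cells scored positive for phospho-rpS6 Ser235/236 immunostaining by imaging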
Summary of the method: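 MEF Tsc2-/- p53-/- (empty vector), DMEM/10% FBS; cpd 24 h 37 °C; PFA fix, Alexa-488 p-rpS6 S235/236 Ab, Hoechst; imaged; rapamycin-defined inhibition; % positive cells/well.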

[9] = High Content Imaging Cell-Based qHTS for Inhibitors of the mTORC1 Signaling Pathway in MEF Cells (AID 2667);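 note: Tsc2-/- p53-/- MEFs stably re-expressing wild-type Tsc2 exposed 24 h; series mostly up to about 38 µM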
Summary of the method: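 Read-out is the share of phospho-rpS6-positive cells per well, from Hoechst-normalized Alexa-488 Ser235/236 staining imaged on IN Cell. Cells: WT Tsc2-expressing Tsc2-/-, p53-/- MEFs exposed to compound for 24 hrs.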

[10] = Validation screen for small molecules that induce DNA re-replication in MCF 10A normal breast cells (AID 463097); note: nearly all actives have a fitted effect of over 60% in size; note: potency is the fitted concentration of half-maximal effect
Summary of the method: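 DNA re-replication was detected as a rise in nuclei with elevated Hoechst fluorescence after a 48 hr compound exposure of MCF 10A cells at 37 C.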

[11] = molecular target: Ubiquitin carboxyl-terminal hydrolase 2 (Homo sapiens) (UniProt O75604); assay: qHTS Validation Assay for Inhibitors of Ubiquitin-specific Protease USP2a Using CHOP2 as the Reporter (AID 463106)
Summary of the method: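 Fluorescence read-out at Ex 485nm/Em 531nm after 60min RT, following addition of 25nM Ub-CHOP2 plus 25nM reporter substrate to USP2 core (10nM) pretreated 30min with compound. Data normalized to NEM full inhibition; concentration-response curves fitted.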

[12] = molecular target: DNA polymerase III PolC-type (Bacillus subtilis (strain 168)) (UniProt P13267); assay: qHTS Validation Assay for the Inhibitors of DNA Replication in Gram-Positive Bacteria (AID 485295);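 note: reconstituted holoenzyme with PolC plus beta clamp SSB and primase; PicoGreen fluorescence of double-stranded DNA made on primed circular M13 template; series mostly up to about 57 µM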
Summary of the method: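 Primed replication of single-stranded M13Gori by a four-protein B. subtilis holoenzyme is measured at room temperature. Double-stranded product is quantified by PicoGreen fluorescence after an EDTA stop; inhibition is scaled between DMSO and EDTA controls.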

[13] = Cytometry Cell-Based qHTS for Inhibitors of the mTORC1 Signaling Pathway in MEF cells (AID 2668);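 note: Tsc2-/- p53-/- mouse embryonic fibroblasts stably re-expressing wild-type Tsc2; percent cells positive for phospho-rpS6 Ser235/236 relative to propidium iodide stain; series mostly up to about 38 µM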
Summary of the method: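 Pathway inhibition in WT Tsc2-rescued Tsc2-/-, p53-/- MEFs is measured as the Alexa-488 phospho-rpS6 to propidium iodide intensity ratio after 24 hrs of compound at 37 degree Celsius. PI-stained cell number gives viability.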

[14] = molecular target: Tumor susceptibility gene 101 protein (Homo sapiens) (UniProt Q99816); assay: qHTS Validation Assay for Iinhibitors of HIV-1 Budding by Blocking the Interaction of PTAP/TSG101 (AID 485342; calls by dose curve)
Summary of the method: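 Fluorescence anisotropy measured PTAP-Tsg101 interaction. Final concentrations were 10 uM protein domain and 50 nM labeled peptide, equilibrated 20 min at room temperature.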

[15] = qHTS Assay for Modulators of Human Peripheral Myelin Protein 22 (PMP22) Expression/Activity (AID 1967; active = well fitted curve in the direction sought with a large enough effect in the signal ratio; the % refers to the signal ratio)
Summary of the method: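 Quantitative HTS in a mouse Schwann cell line expressing dual click beetle luciferases: Pmp22 promoter (green) and control EF-alpha promoter (red). After 24h treatment, corrected green/red signal ratio gave %Activity relative to untreated cells.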

[16] = qHTS Validation Assay to Find Inhibitors of Chronic Active B-Cell Receptor Signaling (AID 485345; active = well fitted curve in the direction sought with a large enough effect in the main read-out, with a control signal flat, not every such curve was filed as active)
Summary of the method: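 TMD8 ABC-DLBCL cells stably carrying doxycycline-inducible IkappaBalpha–green luciferase fusion plus unfused red luciferase; compounds 46 uM to 3 nM, 4 h at 37C with doxycycline. Corrected green/red luminescence ratio normalized to 10 uM MG-132 and basal cell wells; curves fitted.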

[17] = qHTS for differential inhibitors of proliferation of Plasmodium falciparum line Dd2 (AID 1882); conditions: Potency: Plasmodium falciparum Dd2 proliferation inhibition;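 note: series mostly up to about 29 µM; compound exposure of 72 h on infected erythrocytes; nearly all actives have a fitted effect of over 65% in size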
Summary of the method: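 RBC culture, 0.3% parasitemia / 2.5% Hct final; cpd added by pin tool in DMSO; 72 h, 37 C, 5% CO2; lysis buffer + SYBR Green I, o/n RT dark; FI 485/535; norm. to artemisinin 0.29 uM and DMSO.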

Ubiquitin carboxyl-terminal hydrolase 2 (Homo sapiens), sequence (O75604 whole entry, looked up): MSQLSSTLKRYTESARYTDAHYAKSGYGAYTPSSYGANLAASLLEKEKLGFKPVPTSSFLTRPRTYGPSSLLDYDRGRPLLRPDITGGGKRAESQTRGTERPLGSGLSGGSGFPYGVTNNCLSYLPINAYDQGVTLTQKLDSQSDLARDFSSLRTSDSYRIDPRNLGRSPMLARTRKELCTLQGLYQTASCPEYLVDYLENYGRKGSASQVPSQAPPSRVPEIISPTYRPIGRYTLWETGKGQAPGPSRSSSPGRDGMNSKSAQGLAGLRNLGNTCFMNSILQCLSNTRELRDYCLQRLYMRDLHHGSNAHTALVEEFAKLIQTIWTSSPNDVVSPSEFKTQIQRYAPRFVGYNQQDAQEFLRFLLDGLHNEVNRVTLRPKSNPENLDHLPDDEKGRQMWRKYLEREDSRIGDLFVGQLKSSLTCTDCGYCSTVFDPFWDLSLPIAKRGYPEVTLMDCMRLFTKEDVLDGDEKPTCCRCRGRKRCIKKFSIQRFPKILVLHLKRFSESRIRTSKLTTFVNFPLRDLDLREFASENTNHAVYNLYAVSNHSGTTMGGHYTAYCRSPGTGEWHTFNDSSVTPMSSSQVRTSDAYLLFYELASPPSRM
RecQ-like DNA helicase BLM (Homo sapiens), sequence (P54132 whole entry, looked up): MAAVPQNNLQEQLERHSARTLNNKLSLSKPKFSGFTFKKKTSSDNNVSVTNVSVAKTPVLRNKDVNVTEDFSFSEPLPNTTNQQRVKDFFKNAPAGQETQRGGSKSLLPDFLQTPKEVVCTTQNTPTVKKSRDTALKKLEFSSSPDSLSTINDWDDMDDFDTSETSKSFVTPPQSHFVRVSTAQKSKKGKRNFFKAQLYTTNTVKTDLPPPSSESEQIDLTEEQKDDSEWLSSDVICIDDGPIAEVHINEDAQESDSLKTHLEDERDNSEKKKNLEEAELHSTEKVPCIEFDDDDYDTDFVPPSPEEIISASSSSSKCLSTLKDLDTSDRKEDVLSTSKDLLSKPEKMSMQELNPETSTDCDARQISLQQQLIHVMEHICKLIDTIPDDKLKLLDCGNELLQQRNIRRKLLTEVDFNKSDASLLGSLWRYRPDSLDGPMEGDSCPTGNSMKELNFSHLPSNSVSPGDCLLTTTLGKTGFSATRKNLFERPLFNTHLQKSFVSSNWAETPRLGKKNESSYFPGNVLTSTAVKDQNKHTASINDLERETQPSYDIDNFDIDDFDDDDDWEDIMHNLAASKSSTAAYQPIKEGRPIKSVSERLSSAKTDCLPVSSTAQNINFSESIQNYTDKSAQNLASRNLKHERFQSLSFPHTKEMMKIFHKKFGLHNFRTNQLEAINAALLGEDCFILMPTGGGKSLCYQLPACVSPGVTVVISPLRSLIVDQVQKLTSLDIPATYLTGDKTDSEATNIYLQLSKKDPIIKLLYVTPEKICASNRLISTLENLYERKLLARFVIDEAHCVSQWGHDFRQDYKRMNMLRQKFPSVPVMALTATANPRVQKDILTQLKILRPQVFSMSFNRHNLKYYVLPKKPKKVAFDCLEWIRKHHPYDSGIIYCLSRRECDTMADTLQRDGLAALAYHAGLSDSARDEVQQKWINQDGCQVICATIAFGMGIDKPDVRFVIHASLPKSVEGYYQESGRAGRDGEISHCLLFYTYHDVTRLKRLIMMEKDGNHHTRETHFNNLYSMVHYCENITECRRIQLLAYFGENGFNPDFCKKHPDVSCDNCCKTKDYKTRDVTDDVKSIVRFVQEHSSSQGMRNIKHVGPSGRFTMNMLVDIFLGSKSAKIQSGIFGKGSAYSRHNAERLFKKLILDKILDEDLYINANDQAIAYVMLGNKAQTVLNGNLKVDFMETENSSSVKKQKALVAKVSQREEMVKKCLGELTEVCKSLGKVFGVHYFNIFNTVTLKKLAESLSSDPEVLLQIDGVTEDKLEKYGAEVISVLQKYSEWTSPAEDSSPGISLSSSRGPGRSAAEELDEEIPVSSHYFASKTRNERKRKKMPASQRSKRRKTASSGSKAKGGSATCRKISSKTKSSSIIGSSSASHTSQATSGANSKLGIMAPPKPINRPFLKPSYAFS
ATP-dependent DNA helicase Q1 (Homo sapiens), sequence (P46063 whole entry, looked up): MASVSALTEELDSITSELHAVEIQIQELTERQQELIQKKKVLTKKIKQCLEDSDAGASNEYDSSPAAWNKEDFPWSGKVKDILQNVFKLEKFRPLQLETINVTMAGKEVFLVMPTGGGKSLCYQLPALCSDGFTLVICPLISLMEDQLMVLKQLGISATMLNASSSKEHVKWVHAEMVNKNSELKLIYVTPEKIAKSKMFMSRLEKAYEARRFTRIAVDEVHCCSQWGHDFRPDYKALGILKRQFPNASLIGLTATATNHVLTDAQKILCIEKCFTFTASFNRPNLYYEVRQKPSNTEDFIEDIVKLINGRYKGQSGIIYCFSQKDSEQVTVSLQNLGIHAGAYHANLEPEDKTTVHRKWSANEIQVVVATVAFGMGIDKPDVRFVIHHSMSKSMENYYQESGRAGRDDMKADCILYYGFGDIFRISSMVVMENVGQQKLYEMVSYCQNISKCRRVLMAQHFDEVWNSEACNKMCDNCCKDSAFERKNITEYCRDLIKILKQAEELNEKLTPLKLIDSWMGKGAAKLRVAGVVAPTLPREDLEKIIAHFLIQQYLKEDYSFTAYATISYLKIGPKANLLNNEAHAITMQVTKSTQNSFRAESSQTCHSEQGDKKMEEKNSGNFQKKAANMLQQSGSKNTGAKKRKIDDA
DNA polymerase III PolC-type (Bacillus subtilis (strain 168)), sequence (P13267 whole entry, looked up): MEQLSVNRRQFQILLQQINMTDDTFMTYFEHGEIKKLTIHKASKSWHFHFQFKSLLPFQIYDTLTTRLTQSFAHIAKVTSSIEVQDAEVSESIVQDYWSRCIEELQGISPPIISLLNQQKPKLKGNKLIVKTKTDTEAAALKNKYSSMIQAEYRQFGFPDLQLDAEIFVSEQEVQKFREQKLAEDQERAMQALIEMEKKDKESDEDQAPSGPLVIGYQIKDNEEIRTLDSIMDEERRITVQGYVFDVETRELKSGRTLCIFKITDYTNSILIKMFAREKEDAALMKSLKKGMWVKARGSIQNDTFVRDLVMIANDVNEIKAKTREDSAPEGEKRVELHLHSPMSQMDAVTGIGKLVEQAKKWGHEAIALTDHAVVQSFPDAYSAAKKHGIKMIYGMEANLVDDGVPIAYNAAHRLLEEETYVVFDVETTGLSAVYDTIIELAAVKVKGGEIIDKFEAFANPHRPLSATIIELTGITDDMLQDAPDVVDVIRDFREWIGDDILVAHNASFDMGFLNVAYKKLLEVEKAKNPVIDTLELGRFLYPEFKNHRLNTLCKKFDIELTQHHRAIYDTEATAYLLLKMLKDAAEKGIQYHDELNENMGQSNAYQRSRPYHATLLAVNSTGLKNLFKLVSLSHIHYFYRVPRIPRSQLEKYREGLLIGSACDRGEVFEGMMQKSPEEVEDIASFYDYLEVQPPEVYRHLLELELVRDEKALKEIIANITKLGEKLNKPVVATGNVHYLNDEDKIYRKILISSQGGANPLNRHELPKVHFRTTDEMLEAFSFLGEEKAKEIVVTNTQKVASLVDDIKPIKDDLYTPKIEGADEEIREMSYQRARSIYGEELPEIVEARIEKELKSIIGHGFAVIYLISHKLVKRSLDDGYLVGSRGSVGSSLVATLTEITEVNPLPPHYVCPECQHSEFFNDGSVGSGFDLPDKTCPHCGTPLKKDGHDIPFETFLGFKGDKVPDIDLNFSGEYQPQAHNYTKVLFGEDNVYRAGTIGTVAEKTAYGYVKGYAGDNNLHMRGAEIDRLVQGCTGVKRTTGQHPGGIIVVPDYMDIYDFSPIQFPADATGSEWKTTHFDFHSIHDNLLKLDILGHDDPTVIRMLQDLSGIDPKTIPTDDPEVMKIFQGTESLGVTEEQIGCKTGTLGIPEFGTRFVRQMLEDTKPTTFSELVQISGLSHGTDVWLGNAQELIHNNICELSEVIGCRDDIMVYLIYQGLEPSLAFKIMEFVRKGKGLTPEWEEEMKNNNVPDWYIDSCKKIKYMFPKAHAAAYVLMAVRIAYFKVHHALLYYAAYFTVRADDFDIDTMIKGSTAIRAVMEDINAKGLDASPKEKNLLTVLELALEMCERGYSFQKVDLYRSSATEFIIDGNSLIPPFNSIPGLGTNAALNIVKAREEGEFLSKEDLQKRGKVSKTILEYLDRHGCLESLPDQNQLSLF
Ferritin light chain (Equus caballus), sequence (P02791 2-175 limits assumed): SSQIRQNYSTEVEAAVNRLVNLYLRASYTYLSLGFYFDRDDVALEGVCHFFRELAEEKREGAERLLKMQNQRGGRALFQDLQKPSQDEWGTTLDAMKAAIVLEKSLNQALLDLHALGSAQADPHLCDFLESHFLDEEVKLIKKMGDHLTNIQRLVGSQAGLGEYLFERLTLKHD
Tumor susceptibility gene 101 protein (Homo sapiens), sequence (Q99816 whole entry, looked up, the tested form may be a part): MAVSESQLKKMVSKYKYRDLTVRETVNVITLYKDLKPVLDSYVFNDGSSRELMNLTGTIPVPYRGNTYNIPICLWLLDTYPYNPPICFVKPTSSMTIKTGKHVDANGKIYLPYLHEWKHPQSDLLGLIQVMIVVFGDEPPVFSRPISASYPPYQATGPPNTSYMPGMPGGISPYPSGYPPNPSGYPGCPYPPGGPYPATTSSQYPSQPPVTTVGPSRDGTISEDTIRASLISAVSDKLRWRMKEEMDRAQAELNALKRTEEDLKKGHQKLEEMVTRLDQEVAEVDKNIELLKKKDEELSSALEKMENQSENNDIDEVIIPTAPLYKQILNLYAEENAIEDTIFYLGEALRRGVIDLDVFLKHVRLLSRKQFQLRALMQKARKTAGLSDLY

Structure (SMILES) | Potency [1] | Potency [2] | Potency [3] | Potency [4] | Potency [5] | Potency [6] | outcome [7] | Potency [8] | Potency [9] | Potency [10] | Potency [11] | Potency [12] | Potency [13] | outcome [14] | outcome [15] | outcome [16] | Potency [17]
CC(=O)NNC(=O)N1Cc2ccccc2Oc2ccc(Cl)cc21 | inactive | inactive | inactive | inactive | inactive | inactive | inactive | inactive | inactive | inactive | inactive | inactive |  |  |  |  | 
CCN1C(=O)C=CC1=O | inactive | inactive | inactive | inactive | inactive |  | inactive | inactive | inactive | 20 µM (active) |  | inactive | inactive | inactive |  |  | 
CCC1(O)CC2CN(CCc3c([nH]c4ccccc34)[C@@](C(=O)OC)(c3cc4c(cc3OC)N(C=O)C3[C@]45CCN4CC=C[C@@](CC)([C@@H](OC(C)=O)[C@]3(O)C(=O)OC)[C@H]45)C2)C1 (stereo not given in full) | 0.224 µM (active) | 0.0501 µM (active) | 1.78 µM (active) | inactive | inactive |  | inactive | inactive | inactive | 0.0447 µM (active) | inactive | inactive |  | inactive |  |  | 
CCC1(O)CC2CN(CCc3c([nH]c4ccccc34)[C@@](C(=O)OC)(c3cc4c(cc3OC)N(C)C3[C@]45CCN4CC=C[C@@](CC)([C@@H](OC(C)=O)[C@]3(O)C(=O)OC)[C@H]45)C2)C1 (stereo not given in full) | 5.01 µM (active) | 0.794 µM (active) | 2.82 µM (active) | inactive | inactive |  |  | inactive |  | 0.0501 µM (active) | inactive | inactive |  | inactive |  |  | 
CC1CCN(CC[C@H]2CCCN2S(=O)(=O)c2cccc(O)c2)CC1 | inactive | 8.91 µM (active) | inactive | inactive | inactive |  | inactive | inactive | inactive | inactive | inactive | inactive | inactive | inactive | inactive | inactive | 
CN1CCN(c2nc3cc(C(F)(F)F)ccc3n3cccc23)CC1 | 11.2 µM (active) | 5.62 µM (active) | 11.2 µM (active) | inactive | inactive | inactive | inactive | inactive | inactive |  | inactive |  | inactive | inactive |  |  | 
Cn1cc(C(F)(F)F)nc1-c1ccc(OCC(O)CNCCOc2ccc(O)c(C(N)=O)c2)cc1 (stereo not given) | 3.16 µM (active) | 10 µM (active) | 5.62 µM (active) |  | inactive | inactive | inactive | inactive | inactive | inactive |  | inactive |  | inactive |  | inactive | 
CCCOC(=O)c1c(-c2ccccc2)nc(CC)c(C(=O)SCC)c1CCC | 12.6 µM (active) | 10 µM (active) | 17.8 µM (active) | inactive | inactive |  | inactive | inactive | inactive |  | inactive | inactive | inactive |  |  | inactive | 
C[C@H](NC(=O)/C(C#N)=C/c1ccc(O)c(O)c1)c1ccccc1 | 12.6 µM (active) | 10 µM (active) | 12.6 µM (active) |  | inactive |  | inactive | inactive | inactive |  | inactive | inactive |  | inactive |  | inactive | 
CC1CNCCN1S(=O)(=O)c1cccc2cnccc12 (stereo not given) | inactive | 7.08 µM (active) | inactive | inactive | inactive | inactive | inactive | inactive |  |  | inactive | inactive |  | inactive |  |  | 
CN(C)CCC(c1ccc(Br)cc1)c1ccccn1 (stereo not given) | inactive | 0.891 µM (active) | inactive | inactive | inactive | inactive | inactive | inactive | inactive | inactive | inactive | inactive |  | inactive | inactive | inactive | 
O=c1ccn([C@@H]2O[C@H](COP(=O)(O)OP(=O)(O)O)[C@@H](O)[C@H]2O)c(=O)[nH]1 | inactive | inactive | inactive | inactive | inactive |  | inactive | inactive | inactive | inactive | inactive |  | inactive | inactive |  | inactive | 
Cc1nc(N=Nc2ccc(C(=O)O)cc2)c(COP(=O)(O)O)c(C=O)c1O | inactive | inactive | inactive | inactive | inactive |  | inactive | inactive | inactive | inactive |  | inactive | inactive |  |  | inactive | 
N=C(N)c1ccccc1 | inactive | inactive | inactive |  | inactive |  | inactive | inactive | inactive | inactive | inactive | inactive | inactive | inactive | inactive | inactive | 
CC(C)NC[C@H](O)COc1ccc(CC(N)=O)cc1 | inactive | inactive | inactive | inactive | inactive |  |  | inactive | inactive | inactive | inactive | inactive |  | inactive |  |  | 
COc1ccc2c(c1)CCC1C2CC[C@@]2(C)C1CC[C@@H]2NCCCCCCN1C(=O)C=CC1=O (stereo not given in full) | inactive | inactive | inactive |  | inactive | inactive | inactive | inactive | inactive | inactive | inactive | inactive | inactive | inactive | inactive | inactive | 
Cc1cccc(C2CN(C)CCc3c2cc(O)c(O)c3Cl)c1 (stereo not given) | 11.2 µM (active) | 7.08 µM (active) | 12.6 µM (active) | inactive | inactive | inactive |  | inactive | inactive | inactive | inactive | inactive |  |  |  | inactive | 
C=CC1(C)CC(=O)C2(O)C(C)(O1)C(OC(C)=O)C(O)C1C(C)(C)CCC(O)C12C (stereo not given) | inactive |  |  |  | inactive |  | inactive | inactive | inactive |  | inactive | inactive | inactive | inactive |  |  | inactive
CC[C@@H]1Cc2cc(O)ccc2C2=C1c1ccc(O)cc1C[C@H]2CC | 11.2 µM (active) | 4.47 µM (active) | 11.2 µM (active) |  | inactive |  | inactive | inactive | inactive |  | inactive | inactive |  | inactive |  |  | 
COc1ccccc1N1CCN(CCCCN2C(=O)c3ccccc3C2=O)CC1 | inactive | 3.55 µM (active) |  | inactive | inactive | inactive | inactive | inactive | inactive | inactive | inactive | inactive | inactive | inactive | inactive |  | 
